Screening results: PubChem BioAssay, National Center for Advancing Translational Sciences (NCATS)
Cruzain inh Det: qHTS Assay for Promiscuous and Specific Inhibitors of Cruzain (with detergent) | AID 1478, 2009 | Potency, µM, for inactives: max response, negative = inhibition, usual class: inhibitors | Cruzipain (Trypanosoma cruzi), P25779 | 0.43% of 200,000 active | purified cruzain, Z-FR-AMC fluorescence, 0.01% Triton;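 note: potency is the fitted concentration of half-maximal effect; plate controls were neutral wells for no effect and buffer without enzyme for full effect; nearly all actives have a fitted effect of over 40% in size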
Target sequence (P25779 123-467 limits assumed): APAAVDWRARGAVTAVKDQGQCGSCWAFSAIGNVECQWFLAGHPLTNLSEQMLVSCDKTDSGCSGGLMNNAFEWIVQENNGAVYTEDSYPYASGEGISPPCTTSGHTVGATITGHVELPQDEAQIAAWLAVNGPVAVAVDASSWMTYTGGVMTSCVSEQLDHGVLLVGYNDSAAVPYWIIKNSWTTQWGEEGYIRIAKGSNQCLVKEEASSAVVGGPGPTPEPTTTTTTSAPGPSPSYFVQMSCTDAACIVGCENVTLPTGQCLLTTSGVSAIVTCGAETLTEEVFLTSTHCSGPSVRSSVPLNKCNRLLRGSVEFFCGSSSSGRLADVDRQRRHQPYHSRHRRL
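Z-FR-AMC hydrolysis (2 uM substrate) by cruzain (1.5 nM) monitored kinetically at ex 360/em 450 nm after 15 min room-temperature compound exposure; 0.01% Triton X-100, pH 5.5, 5 mM DTT.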
Cruzain inh noDet: qHTS Assay for Promiscuous and Specific Inhibitors of Cruzain (without detergent) | Potency, µM, without a hit: max response, negative = inhibition, actives largely listed as inhibitors | Cruzipain (Trypanosoma cruzi), P25779 | purified cruzain, Z-FR-AMC fluorescence, no detergent | 2.3% of 200,000 active;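 note: potency is the fitted concentration of half-maximal effect; plate controls were enzyme without inhibitor for no effect and buffer without enzyme for full effect; nearly all actives have a fitted effect of over 40% in size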
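Detergent-free condition (0.00005% Triton X-100) in acetate buffer pH 5.5 with DTT. 1.5 nM enzyme and compound were pre-mixed 15 min, then 2 uM Z-FR-AMC substrate added; reaction progress from fluorescence change between first and third reads (60 s).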
NS1 function inh: qHTS Assay for Inhibitors of Influenza NS1 Protein Function; Potency, µM (series often up to 46.1 µM), for the others: top-dose activity, positive = more growth; 0.4% of 270,000 active; calls by dose curve; note: potency is the fitted concentration of half-maximal effect; actives are rising curves; nearly all actives have a fitted effect of over 50% in size
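In this qHTS, NS1 from influenza A is expressed in budding yeast, where it slows growth. Cells are switched from glucose to 2% galactose medium (pH 6.0, -URA), treated with compound, and growth recovery is read at OD600.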
NS1 inh valid: Assay for Inhibitors of Influenza NS1 Protein Function: Hit Validation; shares compounds with NS1 function inh; influenza NS1 function cell assay, 15-point titration; activity change, negative = inhibition, % at 32.9 µM; 1,400 tested, under 10 active; AID 492980, 2010; calls by dose curve; note: 0% is about no effect
Flu PR8 replic: Assay for Inhibitors of Influenza NS1 Protein Function: Influenza virus replication assay in MDCK cells infected with virus A/PR/8/34. shares compounds with NS1 function inh. MDCK infected influenza A/PR/8/34, virus titer TCID50; hits give low values. virus titer (log TCID50), log10 TCID50 at 5 µM. 30% of 95 active; call rule not given here
* hit, by the source's call; u = inconclusive; x = not tested or not shown; ! = not confirmed by another sample. This is one part of a sample in which hits are shown more often than they occur. Unless noted, calls come from the whole dose curve; as a rule, active = well fitted curve in the direction sought with a large enough effect; inconclusive = small, poorly fitted or top-dose-only effect, or another doubt; inactive = no such curve, though single readings can be large; an effect the other way counts as inactive or inconclusive.

SMILES | Cruzain inh Det | Cruzain inh noDet | NS1 function inh | NS1 inh valid | others
COc1cc([N+](=O)[O-])ccc1N | -2% | -2% | -5% | x
CSc1ccccc1NC(=O)c1cnccn1 | 1% | -3% | -6% | x
COc1ccccc1Nc1nn2c(=O)c3ccc(C(=O)NC4CCC(C)CC4)cc3nc2s1 (stereo unspecified) | -1% | 14% | x | x
O=C(O)c1cc(-c2ccco2)nc2ccc(Br)cc12 | -12% | -10% | 20µM*! | 11
O=C(COc1ccccc1)NCc1n[nH]c(=S)n1-c1ccccc1 | x | x | 6% | x
CC(Nc1ccccc1)C(=O)Nc1ccc(F)cc1 (stereo unspecified) | 2% | 1% | -2% | x
COc1cccc(C(=O)Nc2ccc3c(c2)C(=O)N(CC2CCCO2)C3=O)c1 (stereo unspecified) | x | x | -9% | x
CC(C)(C)c1ccc(C(=O)Nc2nnc(SCC(=O)NCC3CCCO3)s2)cc1 (stereo unspecified) | x | x | 5% | x
O=C(O)CC/C(=C\c1cccc(NC(=O)c2ccccc2Cl)c1)c1nc2ccccc2s1 | x | x | u | -20
Cc1nn(C(C)(C)C)c(OC(=O)c2ccc3c(c2)OCO3)c1S(=O)(=O)c1ccccc1 | -6% | 7% | -38% | x
O=C(Nc1ccccc1-c1nnn(CC(=O)N2CCc3ccccc3C2)n1)C1CCC1 | 6% | -1% | -6% | x
COc1cc(OC)c(C2CC(=O)N3CN(c4ccccc4)CSC3=C2C#N)cc1OC (stereo unspecified) | -3% | -8% | -85% | x
O=C(CCCN1C(=O)/C(=C\c2ccccc2)SC1=S)Nc1ccc(C(=O)O)cc1 | x | x | -3% | x
CCOC(=O)C1CCN(C(=O)CN(Cc2ccccc2)S(C)(=O)=O)CC1 | 1% | 17% | 14µM* | 11
Cc1[nH]n(-c2ccccc2)c(=O)c1C(=O)Nc1ccccc1 | x | x | -10% | x
Cc1ccccc1S(=O)(=O)Nc1nc2ccccc2nc1N1CCc2ccccc2C1 | -8% | u | 18µM* | -7
COc1cc(OC)c(OC)cc1CN1CCN(S(=O)(=O)c2ccc(F)cc2)CC1 | 4% | -1% | -4% | x
O=C(CSc1nnc(-c2ccccn2)n1Cc1ccco1)c1ccccc1 | -5% | -7% | -20% | x
Cc1c(C(=O)Oc2cccc3ccccc23)cnn1-c1ccccc1 | -4% | -8% | -111% | x
Cc1ccnc(NC(=O)CCC(=O)N(CC(=O)NC2CCCCC2)c2ccc3c(c2)OCO3)c1 | 3% | 24% | 22µM* | -9
Cc1cc(C)cc(NC(=S)/N=C(\N)Nc2nc(C)c3ccccc3n2)c1 | -5% | u | 22% | x
Cc1cc(Cl)c(OCCN2C(=O)NC(C)(C)C2=O)c(Br)c1 | -5% | 1% | -10% | x
COC(=O)c1cccc(C23CC4(C2)[C@H](CN(Cc2cccnc2)[C@@H]4c2ccccc2)C3c2ccc(C(F)(F)F)cc2)c1 (stereo partly specified) | 8% | -3% | 8.9µM* | 2
COc1ccc(OC)c(-c2nnc3n(CCc4ccccc4)c(=O)c4ccccc4n23)c1 | -15% | -4% | x | x
Cc1csc(SCC(=O)Nc2nncs2)n1 | x | x | u | -22
SMILES | Cruzain inh Det | Cruzain inh noDet | NS1 function inh | NS1 inh valid | others
Cc1ccc(C(OC(=O)c2ccco2)C(=O)NC2CCCC2)cc1 (stereo unspecified) | x | x | -11% | x
CCOc1ccc(/C=N/NC(=O)Cc2csc(Nc3cccc(C(F)(F)F)c3)n2)cc1 | -9% | u | 10µM* | -26
O=C(CN1C(=O)NC2(CCCC2)C1=O)Nc1ccc(C(F)(F)F)cc1 | x | x | 4% | x
Cc1cccc(-n2c(C)cc(/C=N/NC(=O)c3cccc([N+](=O)[O-])c3C)c2C)c1 | -6% | -27% | 8% | x
Cc1cccc(NC(=S)N=Nc2c(O)n(C)c3ccc(S(=O)(=O)N4CCOCC4)cc23)c1 | -3% | 13% | u | 2
CC(=O)Nc1ccc(S(=O)(=O)Nc2cccc(-c3nc4cc(C)ccc4o3)c2)cc1 | x | x | -34% | x
CC(=O)c1ccc(NC(=O)C(C)OC(=O)c2ccc(NS(=O)(=O)c3ccc(F)c(F)c3)cc2)cc1 (stereo unspecified) | -7% | 16µM* | 11µM* | 16
Nc1ccc2nc(SCC(=O)Nc3ccc(N4CCOCC4)c(Cl)c3)sc2c1 | -8% | u | 10µM* | -6
O=C1/C(=C/c2cccnc2)Oc2cc(OS(=O)(=O)c3ccc(Cl)cc3)ccc21 | 4% | -6% | 3.5µM* | 31
COc1cc(/C=C/C(=O)O)cc(S(=O)(=O)Nc2ccc3[nH]c(=O)[nH]c3c2)c1OC | x | x | 10% | x
O=C(CCN1CCOCC1)NCC(=O)Nc1ccc(Br)cc1C(=O)c1ccccc1 | 1% | -2% | -1% | x
COc1ccc(-c2ccc(-c3nc4c(c(=O)[nH]c(=O)n4Cc4ccccc4)n3C)o2)c([N+](=O)[O-])c1 | -2% | u | 3.5µM* | -11
COc1ccc(/C(=N\O)c2ncc(C(F)(F)F)cc2Cl)cc1 | -6% | 0% | -6% | x
CCOC(=O)NC(=O)CSc1nc(C)cc(C(F)(F)F)c1C#N | -3% | 0% | -1% | x
CCC/C=C(\CCC)C(NC(=O)c1cccs1)c1ccc(C(F)(F)F)cc1 (stereo unspecified) | 1% | 10% | x | x
FC(F)(F)c1cccc(NC(=S)NCC2COc3ccccc3O2)c1 (stereo unspecified) | -8% | -20% | -32% | x
O=C(Cn1c(=O)sc2ccccc21)Nc1ccccc1 | 8% | -12% | -10% | x
COc1cc(NC(=O)CSc2nc3ccccc3n2-c2ccccc2)c(C)cc1[N+](=O)[O-] | 1% | 7.9µM* | 22µM* | -4 | Flu PR8 replic=7.7
O=C(CSc1nnc2ccccn12)NNC(=O)c1ccc(Cl)cc1 | x | x | 3% | x
O=C1N(Cc2cccnc2)C[C@@H]2C[C@@H](c3cccc(C(F)(F)F)c3)N3CCC[C@@]123 | x | x | 7% | x
O=C(c1cccc(N2C(=O)C3CC=CCC3C2=O)c1)N1CCCCCC1 (stereo unspecified) | 6% | 3% | 6% | x
COc1ccc(S(=O)(=O)N2CCCCC2)cc1NS(=O)(=O)c1cc(Cl)ccc1Cl | -6% | 20µM* | 22µM* | 49 | Flu PR8 replic=8.5
CCc1nnc(NS(=O)(=O)c2ccc(NC(=O)c3cc(Cl)ccc3[N+](=O)[O-])cc2)s1 | x | x | 11µM* | 29 | Flu PR8 replic=8.3
CCOC(=O)NC(=O)/C(C#N)=N\Nc1cccc(Cl)c1 | x | x | -54% | x
CCCOc1nc2c(c(=O)n(C)c(=O)n2C)n1CC | 0% | 4% | -17% | x
Cc1ccc(/C=C/c2onc(C)c2S(=O)(=O)N2CCC(C(=O)NCc3ccco3)CC2)cc1 | -2% | -9% | x | x
O=C(Nc1ccccc1C(=O)Nc1ccccc1)c1ccco1 | x | x | 2% | x
